What all share (assay): qHTS profiling for inhibitors of Plasmodium falciparum proliferation (AID 504749); further: nearly all actives have a fitted effect of over 60% in size
Conditions in all cases: P. falciparum in erythrocytes, SYBR Green DNA, 72 h; series mostly up to 28.7 µM

The subject of one assay is CP185. In a few lines: (§1)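 Readout was DNA-dye fluorescence from lysed cultures, ex 485/em 535 nm. Parasitized red cells had grown 72 h with compound; data scaled between 0.29 uM artemisinin and DMSO wells and corrected using vehicle-only plates.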
The test system of the next assay is CP192. In a few lines: as §1
The test system of a further assay is CP201. In a few lines: as §1
A further assay relates to CP211. In a few lines:
as §1

The test system of another assay is CP191. In a few lines:
as §1

The next assay has as its system CP203. In a few lines: as §1
The next assay deals with CP215. In a few lines:
as §1

A further assay has as its system CP217. In a few lines:
as §1

The subject of another assay is C2A. In a few lines: as §1
In the next assay the test system is CP194. In a few lines:
as §1

Structures are written as SMILES. Records with an inconclusive call do not appear. Calls of active or inactive are those of the source. The call rests on the fitted dose curve; in most records, active means well fitted inhibition curve with a large enough effect; inconclusive means small, poorly fitted or top-dose-only effect; inactive means flat fitted curve, though single readings scatter.
Potency means the concentration at half of the fitted maximal effect.

Take `CCC(=O)c1ccc2c(c1)N(CCCN(C)C)c1ccccc1S2`: the Potency result in the assay on CP185 and in the assay on CP192 was “inactive” throughout.

On to `Cc1nc2sccn2c(=O)c1CCN1CCC(=C(c2ccc(F)cc2)c2ccc(F)cc2)CC1`, for which the Potency entry in the assay with CP192, in the assay with CP201 and in the assay with CP211 was “inactive” each time.

`COc1cc(C(=O)OCCCN2CCCN(CCCOC(=O)c3cc(OC)c(OC)c(OC)c3)CC2)cc(OC)c1OC`: the Potency in the assay with CP191 is 12.6 µM (active).

Regarding `CN(C(=O)CCCOc1ccc2[nH]c(=O)ccc2c1)C1CCCCC1`, the Potency entry with CP185, in the assay on CP191, in the assay with CP192, with CP201, in the assay with CP203 and in the assay with CP211 was “inactive” in each case. In addition, the Potency result with CP215 and with CP217 was “inactive” each time.

Consider `Brc1c(NC2=NCCN2)ccc2nccnc12`, for which the Potency result in the assay with C2A, with CP185, in the assay with CP192, with CP194, in the assay with CP201 and with CP211 was “inactive” each time. Also, the Potency entry in the assay with CP215 and in the assay with CP217 was “inactive” each time.

As for `CCCC(C(=O)OCCN(CC)CC)(c1ccccc1)c1ccccc1`, the Potency with CP192 is 9.53 µM (active); with CP215 it was 12 µM (active).

For the compound `CCCCNc1ccc(C(=O)OCCN(C)C)cc1`, the Potency result in the assay on C2A, in the assay with CP185, with CP191, in the assay on CP192, with CP203 and with CP215 was “inactive” in each case. Further, the Potency entry with CP217 was “inactive”.

On to `CC(=O)[C@]1(O)Cc2c(O)c3c(c(O)c2[C@@H](O[C@H]2C[C@H](N)[C@H](O)[C@H](C)O2)C1)C(=O)c1ccccc1C3=O`, for which the Potency in the assay on C2A was 6.31 µM (active); in the assay on CP185, 11.2 µM (active); in the assay on CP191, 3.16 µM (active); with CP194 it was 15.1 µM (active); in the assay with CP211, 13.5 µM (active); in the assay on CP215, 10.7 µM (active). Besides, the Potency in the assay with CP217 was 5.01 µM (active).

Consider `O=C1NCN(c2ccccc2)C12CCN(CCCC(c1ccc(F)cc1)c1ccc(F)cc1)CC2`, for which the Potency in the assay with C2A was 7.08 µM (active); with CP185, 10 µM (active); with CP191, 5.62 µM (active); with CP217, 8.91 µM (active).

Take `CN(C)CC[C@@H](c1ccc(Br)cc1)c1ccccn1`: the Potency entry in the assay with C2A, with CP192, in the assay with CP211 and in the assay on CP217 was “inactive” each time.

With `CC(C)[N+](C)(CCOC(=O)C1c2ccccc2Oc2ccccc21)C(C)C`, the Potency entry in the assay on CP185, in the assay on CP201, in the assay on CP211 and in the assay on CP215 was “inactive” in each case.

`NC(N)=NC(=O)Cc1c(Cl)cccc1Cl`: the Potency with CP191 is 8.91 µM (active); in the assay on CP217, 6.31 µM (active).

In the case of `CNCCC(Oc1ccccc1OC)c1ccccc1` (centres undefined), the Potency result with C2A, with CP191, in the assay with CP192, in the assay with CP211 and in the assay with CP215 was “inactive” throughout.

Take `Cc1nc2ccccn2c(=O)c1CCN1CCC(C(=O)c2ccc(F)cc2)CC1`: the Potency entry in the assay on CP185, in the assay on CP192, with CP201, in the assay on CP211, in the assay on CP215 and with CP217 was “inactive” in each case. Moreover, the Potency with CP191 is 7.94 µM (active).

(Values after PubChem BioAssay (NCATS).)
